DT40 TDP1 no CPT: qHTS for Inhibitors of human tyrosyl-DNA phosphodiesterase 1 (TDP1): qHTS in cells in absence of CPT; DT40 Tdp1-/- hTDP1 cells, no CPT, ATP luminescence, 48 h; Potency, µM (series often up to 46.2 µM), without a hit: at the highest dose activity change, negative = growth inhibition, actives largely listed as inhibitors; hit rate 15% among 420,000; AID 686978, 2013; also: potency is read from the fitted curve at half-maximal effect; % is scaled to controls: 0 for no effect and ±100 for the full control effect; nearly all actives have a fitted effect of over 55% in size
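Growth of hTDP1-complemented DT40 Tdp1-knockout cells is measured by ATP luminescence after at least 48 hr compound exposure at 37 °C, with DMSO substituting for the 20 nM CPT used in the parallel screen.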
Chronic BCR inh: qHTS Assay to Find Inhibitors of Chronic Active B-Cell Receptor Signaling; hit rate 0.05% among 340,000; Potency, µM (titrated, usually from 46.1 µM), for the others: at the top dose activity change, negative = inhibition, most hits filed as inhibitors; ABC-DLBCL IkBa-CBG/CBR reporter, luminescence ratio, 4 h; active = well fitted inhibition curve with a large enough effect in the signal ratio, with a control signal flat, not every such curve was filed as active; inconclusive = small, poorly fitted or top-dose-only effect, or effect the other way, or a change in a side signal; the % refers to the signal ratio;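 also: potency is read from the fitted curve at half-maximal effect; plate controls were basal doxycycline-induced cells for no effect and cells given 10 µM MG132 for full effect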
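Cell line TMD8 (human ABC DLBCL), stably expressing tet-inducible CBG68-IkBa fusion and CBR; IMDM/0.5% FBS; cpd up to 46 uM; dox induction, 4 h, 37C/5% CO2; dual luminescence; green/red ratio; MG132 control.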
DT40 TDP1 CPT: qHTS for Inhibitors of human tyrosyl-DNA phosphodiesterase 1 (TDP1): qHTS in cells in presence of CPT | chicken DT40 Tdp1-/-;hTDP1 cells + 20 nM CPT, ATP luminescence, 48 h | Potency, µM (highest dose often 46.2 µM), without a hit: at the highest dose activity change, negative = growth inhibition, most hits filed as inhibitors | hit rate 12% among 420,000 | AID 686979, 2013; also: potency is read from the fitted curve at half-maximal effect; % is scaled to controls: 0 for no effect and ±100 for the full control effect; nearly all actives have a fitted effect of over 55% in size
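Cell growth measured by CellTiter-Glo luminescence after a minimum 48 h, 37 C compound exposure with 20 nM CPT in Tdp1-knockout DT40 cells stably expressing hTDP1, seeded 400/well; qHTS titration format.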
IL1B secr inh: qHTS for Inhibitors of Inflammasome Signaling: IL-1-beta AlphaLISA Primary Screen | THP-1 LPS/ATP IL-1B secretion, AlphaLISA, 16 h; hits give low values | AID 743279, 2014 | activity change, % at 57.5 µM | hit rate 4.7% among 360,000; in the data active = activity change below about -50%; inconclusive = mostly about -30% to -49%; also: % is scaled to controls: 0 for no effect and ±100 for the full control effect
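THP-1 cells pretreated 1 hr with compounds (up to 57.5 uM final), then stimulated with LPS (250 ng/mL final) plus ATP (1.25 mM final); secreted IL-1B measured by AlphaLISA after 16 hr, decreased signal indicating inhibition.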
SW480 rereplic: A quantitative high throughput screen for small molecules that induce DNA re-replication in SW480 colon adenocarcinoma cells; SW480 DNA re-replication, Hoechst DNA content imaging, 48 h; Potency, µM (titrated, usually from 46.1 µM), inactives show at the highest dose re-replication activation, usual class: activators; hit rate 1.8% among 340,000; also: potency is read from the fitted curve at half-maximal effect; % of control where 0% means no effect; nearly all actives have a fitted effect of over 55% in size
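First, 250 cells per well were seeded. Next, compound or vehicle (23 nL) was pinned in, plates sat 48 hr at 37 C. Finally Hoechst was added for 40 min before fluorescence scanning.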
MCF10A rerep: A quantitative high throughput screen for small molecules that induce DNA re-replication in MCF 10a normal breast cells | MCF 10A DNA re-replication, Hoechst nuclear intensity, 48 h | hit rate 2.9% among 350,000 | Potency, µM (doses to about 46.1 µM), for the others: top-dose activity, positive = re-replication, actives largely listed as activators; also: potency is read from the fitted curve at half-maximal effect; % of control where 0% means no effect; nearly all actives have a fitted effect of over 50% in size
An asterisk follows results filed as active; ? = inconclusive; / = no result given; [ ] = another dose, or the depositor's remark. An excerpt weighted towards active compounds, which were near 19% of everything screened. Unless noted, calls follow the shape of the dose curve; as a rule, active = well fitted curve in the direction sought with a large enough effect; inconclusive = small, poorly fitted or top-dose-only effect, or another doubt; inactive = no such curve, though single readings can be large; an effect the other way counts as inactive or inconclusive.

SMILES | DT40 TDP1 no CPT | Chronic BCR inh | DT40 TDP1 CPT | IL1B secr inh | SW480 rereplic | MCF10A rerep
Cc1nc(-c2ccc(S(=O)(=O)N(Cc3ccccc3)C(C)C)cc2)co1 | 15µM* | / | ? | / | / | /
Cc1[nH]c2ccccc2c1CCN(Cc1cccnc1)C(=S)NC(C)(C)C | ? | 5% | -26% | -3 | -17% | -20%
CCOc1ccc(-c2nnc(NC(=O)c3ccc(OCC(C)C)c(OC)c3)o2)cc1 | 6.5µM* | -8% | 5.8µM* | -13 | 0%[9.22 µM] | ?
O=c1oc2ccccc2nc1/C=C(O)/C=C\c1ccccc1 | 23µM* | ? | 15µM* | -54* | 3% | ?
Cc1cc(C(=O)N/N=C/c2cc(Br)cc([N+](=O)[O-])c2O)c2ccccc2n1 | ? | 1% | ? | 0 | / | 29%
CCOCCCn1c(=N)c(C(N)=S)cc2c(=O)n3cccc(C)c3nc21 | ? | 20% | ? | -11 | ? | ?
Cc1cccc(N2CCN(C(=O)c3ccnn3C)CC2)c1C | -7% | -3% | -14% | 0 | -2% | -1%
COc1ccccc1-c1oc2ccccc2c1-c1ccc2c(c1)OCO2 | ? | ? | ? | 21 | -5% | ?
COc1ccc(CCCNC(=O)C2(C)Cc3c(-c4ccc5c(c4)OCO5)ccnc3O2)cc1 (centres undefined) | 5.8µM* | / | 5.2µM* | 0 | / | /
CCC(C)c1ccc(NC(=S)Nc2ccc(OC)cc2)cc1 (centres undefined) | 16µM* | 2% | 23µM* | -18 | 5% | ?
CCC1C(=O)NCCN1Cc1ccc2c(c1)CN(Cc1ccc3c(c1)OCCO3)CCO2 (centres undefined) | -28% | / | ? | / | / | /
CCCCC[n+]1ccn(-c2nc3ccccc3nc2[N-]S(=O)(=O)c2ccc(C)cc2)c1 | -5% | 2% | -2% | 5 | ? | ?
CCCCC1(C)OC(=O)C(=Cc2ccc(N(C)C)cc2)C(=O)O1 (centres undefined) | 0% | -15% | 0% | 5 | -9% | -2%
OC1(c2cccc(C(F)(F)F)c2)CCN(c2ccc(-c3ccccc3)nn2)CC1 | -22% | 7% | -29% | -5 | -6% | -2%
Oc1ccccc1CN(Cc1ccco1)CC(O)COCc1ccc(Cl)cc1 (centres undefined) | 18µM* | -6% | 15µM* | -99* | 18% | ?
O=[N+]([O-])c1ccc(N/N=C/c2sc(N3CCOCC3)nc2-c2ccccc2)c(S(=O)(=O)Nc2ccccc2Cl)c1 | 1.8µM* | -1% | 3.3µM* | -21 | 13µM* | 10%
COc1cc(-c2nnc(COc3ccc4ccccc4c3)o2)cc(OC)c1OC | 26µM* | ? | ? | -19 | -2% | ?
C=CCNc1nc(NCc2ccco2)nc(OCC)n1 | ? | -9% | 21µM* | -11 | -6% | -2%
CC(=O)c1ccc(NC(=O)Cn2cc(S(=O)(=O)Cc3ccccc3Cl)c3ccccc32)cc1 | -10% | / | -23% | / | / | /
COCOCCn1cc(CN2CCS(=O)(=O)N(Cc3ccc(-c4ccncc4)cc3)C(C)C2=O)nn1 (centres undefined) | -16% | / | -18% | 4 | / | /
COc1ccc(-n2nc3cc(C)c(NC(=O)c4ccc(-c5ccc(Cl)cc5)o4)cc3n2)cc1 | -4% | / | 0% | / | / | /
CC(C)Oc1cccc(C(=O)Nc2ccc(Br)cc2F)c1 | 16µM* | -10% | ? | -22 | ? | ?
CC(C)Oc1ccc(CNC(=O)C2COc3ccccc3C2)cc1 (centres undefined) | ? | / | -28% | / | / | /
Cc1nc2ccc(S(=O)(=O)N(C)CC(=O)Nc3ccc(Br)c(C)c3)cc2s1 | 16µM* | / | ? | / | / | /

Screens (PubChem)
